Assay results taken from PubChem BioAssay AID1626 (SRMLSC, 2009).
The campaign covered roughly 220,000 compounds. About 2,000 (0.91%) were called active. Roughly 2% stayed inconclusive and do not appear here. A selection follows. Entries with a potency or affinity are not part of this list. Values without a mark were called inactive. Cut-off read from the data, not from the text of the source: inconclusive = inhibition above about 80% without an active follow-up result; inactive = below that; test concentration not stated here.

assay: M. tuberculosis H37Rv growth inhibitors, H37Rv strain (AID 1626); settings: stronger effect = higher value, concentration not given here;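 note: bacteria incubated seven days before Alamar blue readout; 0% = bacteria only wells and 100% = bacteria with antibiotic wells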

Structure (SMILES) | inhibition [%]
CN(C)CCCCCCCCCCC(=O)/C=N/O | 7.54
CCn1ncc(CN2CCN(Cc3ccc(OC)c(C)c3C)C(CCO)C2)c1C (stereo not drawn) | 3.6
N[C@@H](Cc1c[nH]c2ccccc12)c1nnc(SCc2ccccc2)o1 | -10.5
Cc1cc2oc(=O)c3c(c2cc1OCc1nn[nH]n1)CCCC3 | -6.49
CCOC(=O)COc1ccc2c3c(c(=O)oc2c1C)CCC3 | 76.7
COCCCn1c(SCC(=O)OC2CCCCC2)nnc1-c1ccco1 | -15.4
Cc1ccccc1SCc1noc(C(=O)NCC2CCCO2)c1C(=O)O (stereo not drawn) | -6.27
COc1ccc(-n2c(O)c(C(C)=NCCCn3ccnc3)c(=O)[nH]c2=O)cc1 | -3.9
O=C(Nc1ccc(NC(=S)NC(=O)c2cccs2)cc1)c1ccco1 | -2.57
O=C(OCC(=O)N(C1CCCCC1)C1CCCCC1)c1ccco1 | -7.12
CCc1[nH]nc2c1C1(CCOC1C)C(C#N)=C(N)O2 (stereo not drawn) | -2.61
CCCn1c(Sc2nc3c(c(=O)[nH]c(=O)n3C)n2CCC)nc2c1c(=O)[nH]c(=O)n2C | 3.31
Cn1c(=O)[nH]c(=O)c2c1nc([N+](=O)[O-])n2Cc1ccccc1 | 72.1
CC(C(=O)c1ccccc1)N1C(=O)c2ccccc2C1=O (stereo not drawn) | -3.22
N#Cc1cccnc1N1CCC(C(N)=O)CC1 | -8.98
O=C(N/N=C/c1ccc2c(c1)OCO2)C(=O)Nc1ccc2ccccc2c1 | 1.96
O=c1c2ccccc2nc(-c2ccc(Cl)cc2Cl)n1O | 1.38
CSc1ccccc1NC(=O)c1ccc(C)o1 | -1.2
COc1ccc2c(c1)Sc1ccccc1N2CCN(C)C | 2.43
CN(C)CCCN1c2ccccc2Sc2ccccc21 | -4.11
O=c1[nH]c2cccnc2c2ccsc12 | -1.93
Cc1ccc(/C=N/N2CCN(c3ccncc3S(=O)(=O)N3CCCCC3)CC2)cc1 | 7.81
Cc1cc2c(s1)CCCCC(=O)N2 | -2.34
O=C1CCCc2sc3c(c2N1)CCCCC3 | -8.7

Structure (SMILES) | inhibition [%]
Cc1cc(C(=O)NC(Cc2ccccc2)C(=O)O)c(C)o1 (stereo not drawn) | 1.76
O=C(CNC(=S)N(CCCN1CCOCC1)Cc1cccs1)NCCN1CCOCC1 | 5.22
NC(=O)CN1C(=O)C2C3c4ccccc4C(c4ccccc43)C2C1=O (stereo not drawn) | 2.42
CCNc1nc(NCC)nc(N/N=C/c2cc(OC)c(OC)c(OC)c2)n1 | -2.94
Cc1cc(-c2c(C)[nH]n(-c3ccc(Cl)cc3)c2=O)n[nH]1 | 65.3
Cc1[nH]n(-c2ccccc2)c(=O)c1-c1ccccc1 | -7.21
CCOC(=O)C1=C(O)/C(=C/c2ccc(OCC(=O)O)c(OC)c2)SC1=Nc1ccc(OC)cc1 | 17.4
CCNc1nc(N2CCCC2)nc(N2CCCC2)n1 | 1.64
CC(C)(C)Nc1nc(N2CCCC2)nc(N2CCCC2)n1 | 14.2
COc1ccc(N2CCN(c3nc(Nc4ccc(C)c(F)c4)nc(N4CCCC4)n3)CC2)cc1 | 1.07
CCOc1ccc(Nc2nc(N3CCCC3)nc(N3CCN(c4ccc(OC)cc4)CC3)n2)cc1 | -4.38
O=C(NC(=S)NCCSc1ccccc1)c1cccnc1 | 4.56
COc1ccc(S(=O)(=O)NC2CCCCC2)cc1-n1cnnn1 | -10.3
Fc1cccc(Cl)c1/C=N/Nc1ccccn1 | 3.42
O=c1[nH]c(=O)n(Cc2ccccc2Cl)c(O)c1C=Nc1ccc(F)cc1 | 3.81
C=CCn1c(O)c(/C=C2/C=CC=N2)c(=O)[nH]c1=O | 49
COc1ccc(Cn2c(O)c(/C=N/NC(=O)c3ccccc3)c(=O)[nH]c2=O)cc1 | -2.76
Cn1c(O)c(/C=C2/C=CC=N2)c(=O)[nH]c1=O | 1.64
O=C(NC1CCCCC1)N1CCCc2ccccc21 | -7.82
Cc1ccc(CC2C(=O)N(CC(=O)O)C(=O)C2C)cc1 (stereo not drawn) | -14.9
CCCCNC(=O)Nc1ccccn1 | -6.21
O=C(Nc1ccccn1)C(=O)Nc1ccccn1 | -5
CC(O)Cc1cn([C@@H](CCCCNC(=O)OC(C)(C)C)C(=O)N2CCN(C(=O)OC(C)(C)C)CC2)nn1 (stereo partly drawn) | -10.7
CO/C=C/C#CC1(O)CCN(C)CC1 | -1.81
